According to PubChem BioAssay AID1159580 (chemical genetic matrix, 2015):
Several values for one entry are separate records, joined by “and”; a condition that tells them apart may be missing. Identical values can stand only once. The campaign covered roughly 5,500 compounds. About 2,000 (36%) were called active. Another 18% or so got no clear call; they are omitted. No stated cut-off is given here; in the data, active means normalized growth mostly below about 0.91 (no sharp cut-off); inconclusive means no clear call, values can overlap the other calls; inactive means mostly above about 0.92. The list shows a part of the results.

Experiment: chemical genetic growth profiling, strain panel (AID 1159580);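 further: tested at 20 µM; growth read once vehicle control cultures reached saturation at 30 °C; 1 = growth at the plate median or of vehicle wells; lower values mean less growth of the strain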
Details: S. cerevisiae deletion strains, growth OD

Measured: normalized growth

COP(=O)(OC)OC=C(Cl)Cl
inactive: locus YAL013W, strain DEP1, active compounds read low 0.997 | locus YAL021C, strain ccr4, active compounds read low 0.988 | locus YAL026C, strain drs2, active compounds read low 0.993 | locus YAL030W, strain snc1, active compounds read low 1 | locus YBL061C, strain skt5, active compounds read low 0.984 | locus YBR009C, strain hhf1, active compounds read low 0.991 | locus YBR021W, strain FUR4, active compounds read low 1.05 | locus YBR023C, strain chs3, active compounds read low 0.995 | locus YBR171W, strain sec66, active compounds read low 1.01 | locus YBR229C, strain ROT2, active compounds read low 0.965 | locus YBR231C, strain swc5, active compounds read low 0.999 | locus YBR279W, strain paf1, active compounds read low 0.992 | locus YCL011C, strain gbp2, active compounds read low 0.994 | locus YCL016C, strain dcc1, active compounds read low 1.01 | locus YCL029C, strain bik1, active compounds read low 0.98 | locus YCL061C, strain MRC1, active compounds read low 0.991 | locus YCL069W, strain vba3, active compounds read low 1 | locus YCR088W, strain abp1, active compounds read low 1 | locus YDL005C, strain med2, active compounds read low 0.997 | locus YDL035C, strain GPR1, active compounds read low 0.977 | locus YDL040C, strain nat1, active compounds read low 0.989 | locus YDL074C, strain BRE1, active compounds read low 0.957 | locus YDL101C, strain DUN1, active compounds read low 0.964 | locus YDL134C, strain PPH21, active compounds read low 0.983 | locus YDL185W, strain tfp1, active compounds read low 0.947 | locus YDL192W, strain arf1, active compounds read low 0.983 | locus YDR001C, strain nth1, active compounds read low 0.998 | locus YDR069C, strain doa4, active compounds read low 0.975 | locus YDR101C, strain arx1, active compounds read low 0.986 | locus YDR137W, strain rgp1, active compounds read low 0.982 | locus YDR150W, strain NUM1, active compounds read low 0.985 | locus YDR159W, strain sac3, active compounds read low 0.965 | locus YDR162C, strain NBP2, active compounds read low 0.981 | locus YDR195W, strain ref2 0.933 | locus YDR297W, strain sur2, active compounds read low 0.99 | locus YDR318W, strain mcm21, active compounds read low 0.983 | locus YDR334W, strain swr1, active compounds read low 1.01 | locus YDR335W, strain msn5, active compounds read low 0.995 | locus YDR388W, active compounds read low 0.995 | locus YDR392W, strain spt3, active compounds read low 1 | locus YDR502C, strain sam2, active compounds read low 0.993 | locus YEL003W, strain gim4, active compounds read low 0.991 | locus YEL037C, strain rad23, active compounds read low 0.986 | locus YEL061C, strain CIN8 (second series), active compounds read low 0.984 | locus YEL061C, strain CIN8, active compounds read low 0.989 | locus YER015W, strain faa2, active compounds read low 0.982 | locus YER016W, strain bim1, active compounds read low 0.99 | locus YER110C, active compounds read low 0.969 | locus YER111C, strain swi4, active compounds read low 0.989 | locus YER155C, strain BEM2 (second series), active compounds read low 0.998 | locus YER155C, strain BEM2, active compounds read low 0.991 | locus YER167W, strain BCK2, active compounds read low 0.988 | locus YFR010W, strain ubp6, active compounds read low 0.994 | locus YGL078C, strain dbp3, active compounds read low 0.986 | locus YGL086W, strain mad1, active compounds read low 0.994 | locus YGL167C, strain pmr1, active compounds read low 0.994 | locus YGL173C, strain kem1, active compounds read low 0.986 | locus YGL227W, strain vid30, active compounds read low 0.991 | locus YGL240W, strain doc1, active compounds read low 0.978 | locus YGL248W, strain PDE1, active compounds read low 0.982 | locus YGL253W, strain hxk2, active compounds read low 0.998 | locus YGR078C, strain PAC10, active compounds read low 0.989 | locus YGR135W, strain pre9, active compounds read low 0.993 | locus YGR229C, strain SMI1, active compounds read low 1.01 | locus YGR252W, strain gcn5, active compounds read low 0.998 | locus YHR013C, strain ard1, active compounds read low 0.974 | locus YHR027C, strain rpn1, active compounds read low 1.01 | locus YHR030C, strain SLT2, active compounds read low 1.01 and 1.02 | locus YHR079C, strain IRE1 (second series), active compounds read low 0.982 | locus YHR079C, strain IRE1, active compounds read low 1.05 | locus YHR094C, strain hxt1, active compounds read low 0.993 | locus YHR129C, strain ARP1, active compounds read low 0.976 | locus YHR142W, strain chs7, active compounds read low 0.989 | locus YHR200W, strain rpn10, active compounds read low 0.989 | locus YIL066C, strain RNR3, active compounds read low 1 | locus YIL073C, strain SPO22, active compounds read low 1.06 | locus YIL125W, strain kgd1, active compounds read low 0.98 | locus YIR030C, strain dcg1, active compounds read low 0.988 | locus YJL092W, strain hpr5, active compounds read low 1 | locus YJL095W, strain BCK1 (second series), active compounds read low 0.996 | locus YJL095W, strain BCK1, active compounds read low 1.01 and 1.03 | locus YJL115W, strain asf1, active compounds read low 0.998 | locus YJL129C, strain trk1, active compounds read low 1.01 | locus YJL134W, strain LCB3, active compounds read low 1 | locus YJL154C, strain vps35, active compounds read low 0.997 | locus YJL164C, strain tpk1, active compounds read low 0.992 | locus YJL166W, strain qcr8, active compounds read low 0.992 | locus YJL168C, strain set2, active compounds read low 0.981 | locus YJL187C, strain SWE1 (second series), active compounds read low 0.976 | locus YJL187C, strain SWE1, active compounds read low 1 | locus YJR043C, strain POL32, active compounds read low 0.988 | locus YJR066W, strain TOR1, active compounds read low 0.981
